Test [1] is described as follows: Cell Viability - BJ (AID 421; calls by dose curve;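 also: potency is read from the fitted curve at half-maximal effect; cells exposed to compound for 40 hours at 37 °C before readout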). The settings on record: BJ fibroblast viability, qHTS. In a few lines:
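Luminescent ATP signal (CellTiter-Glo, 20 min at room temperature) served as the read-out of viable BJ cells after 40 hours of compound treatment. Responses were scaled between DMSO and 100 uM tamoxifen, and AC50 values were obtained by Hill modeling.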

A short description of test [2]: Cell Viability - Jurkat (AID 426;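 active = dose-dependent loss of cell ATP signal giving a full or clear fitted curve, ranked by lower potency value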; also: potency is read from the fitted curve at half-maximal effect). The settings on record: qHTS. In a few lines:
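Luminescent ATP read-out (CellTiter-Glo, 20 min at room temperature) after 40 hr compound exposure at 37 °C of Jurkat E6-1 cells, 5000/well. Decreased ATP taken as cytotoxicity; AC50 from standard Hill equation.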
(Quantitative high-throughput screening tests each substance at several concentrations.)

Test [3] is described as follows: Cell Viability - Hek293 (AID 427;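 active = compounds whose dose-response curve shows a full or clear partial loss of cell viability, called from curve shape rather than a numeric limit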;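 also: potency is read from the fitted curve at half-maximal effect; cells exposed to compound for 40 hours at 37 °C before reading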). As to conditions: qHTS. In a few lines: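 Luminescent ATP read-out (CellTiter-Glo, 20 min RT) after 40 hr compound exposure at 37 °C in complete medium. Signal normalized to DMSO (basal) and 100 uM tamoxifen (100% inhibition); concentration-response fitted with the standard Hill equation to give AC50.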
Test [4] in a line: Cell Viability - HepG2 (AID 433; calls by dose curve;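 also: potency is read from the fitted curve at half-maximal effect; potency for ATP loss meaning cytotoxicity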). The settings on record: qHTS. In a few lines: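 HepG2 cells, 1500 per well, treated 40 hr at 37 °C in complete medium; viability from intracellular ATP by CellTiter-Glo luminescence. Normalized to DMSO and 100 uM tamoxifen; AC50 from Hill fit of qHTS concentration-response.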
Test [5] can be described thus: Cell Viability - MRC5 (AID 434; calls by dose curve;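 also: potency is read from the fitted curve at half-maximal effect; potency reflects cytotoxicity seen as loss of intracellular ATP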). The settings on record: MRC5 lung fibroblast viability, qHTS. In a few lines:
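AC50 values come from Hill-equation fits of intracellular ATP loss, measured by CellTiter-Glo luminescence. Normal lung fibroblasts (MRC5) had 40 hr compound treatment at 37 C, normalized between DMSO and 100 uM tamoxifen.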

Test [6] in a line: Cell Viability - SK-N-SH (AID 435; calls by dose curve; also: potency is read from the fitted curve at half-maximal effect). As to conditions: SK-N-SH neuroblastoma cell viability qHTS. In a few lines:
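SK-N-SH neuroblastoma cells (1500/well) treated 40 h at 37 °C in complete medium; viability read as cellular ATP by CellTiter-Glo luminescence. Normalized to DMSO and 100 uM tamoxifen; AC50 from Hill fits of qHTS concentration-response.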

The target in test [7] is Mitogen-activated protein kinase 10 (Mus musculus) (UniProt Q61831). In words: JNK3 AlphaScreen Assay (AID 530; active = well fitted curve in either direction with a large enough effect, not every such curve was filed as active;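 also: kinase came from lysate of stimulated human HepG2 cells; signal reports phosphorylation of biotinylated GST-cJun 1-79 at Ser73 with 10 µM ATP; % is scaled to controls: 0 for no effect and ±100 for the full control effect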). The settings on record: JNK3 lysate, c-Jun phosphorylation; series mostly up to 57.1 µM. In a few lines:
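Kinase buffer: 20 mM Tris-HCl pH 7.6, 10 mM MgCl2, 1 mM DTT, 0.1 mM Na3VO4, 0.01% Tween-20; ATP 10 uM. Substrate biotin-GST-cJun(1-79), enzyme from activated HepG2 lysates. Detection by Ser73 phospho-antibody AlphaScreen.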
A general note: In Alpha technology, singlet oxygen from a donor bead excites a nearby acceptor bead.

Test [8] is described as follows: Cell Viability - N2a (AID 540).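 Also: plate controls were DMSO alone for no effect and tamoxifen control for full effect; nearly all actives have a fitted effect of over 45% in size.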 The settings on record: N2a mouse neuroblastoma cell viability; activity change, negative = cytotoxicity: at 92.2 µM (top of the series). In a few lines: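 N2a mouse neuroblastoma, 1500 cells/well, 5 hr settle; compound 40 hr, 37 °C; CellTiter-Glo 20 min RT; luminescence; Hill-fit AC50.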
A short description of test [9]: Cell Viability - NIH 3T3 (AID 541).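 Also: plate controls were DMSO alone for no effect and tamoxifen positive control for full effect; nearly all actives have a fitted effect of over 25% in size.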 As to conditions: NIH 3T3 cell viability, qHTS; activity change, negative = cytotoxicity: at 92.2 µM (top of the series). In a few lines: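 qHTS format; 40 hr compound exposure, 37 °C; CellTiter-Glo luminescence (cellular ATP) read-out after 20 min at RT. Decrease in ATP = cytotoxicity; AC50 from standard Hill fit.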
Test [10] in a line: Cell Viability - HUV-EC-C (AID 542). Also: % is scaled to controls: 0 for no effect and ±100 for the full control effect; nearly all actives have a fitted effect of over 35% in size. As to conditions: HUV-EC-C endothelial cell viability, qHTS; series mostly up to 92.2 µM. In a few lines:
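Luminescent ATP read-out (CellTiter-Glo, 20 min room temperature) after 40 hr compound treatment of HUV-EC-C cells at 37 °C. Concentration-response data fitted with the standard Hill equation to give AC50; tamoxifen and doxorubicin served as positive controls.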

A short description of test [11]: Cell Viability - H-4-II-E (AID 543). Also: % is scaled to controls: 0 for no effect and ±100 for the full control effect; nearly all actives have a fitted effect of over 35% in size. As to conditions: H-4-II-E rat hepatoma viability; series mostly up to 92.2 µM. In a few lines: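 qHTS, rat hepatoma H-4-II-E, 1500 cells/well; 40 hr compound exposure, 37 °C; CellTiter-Glo ATP luminescence after 20 min RT; AC50 by standard Hill fit.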
Test [12] can be described thus: Cell Viability - SH-SY5Y (AID 544). Also: nearly all actives have a fitted effect of over 55% in size. Also: potency is read from the fitted curve at half-maximal effect. As to conditions: SH-SY5Y neuroblastoma cell viability; viability change, negative = cytotoxic: at 92.2 µM (top of the series). In a few lines: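 SH-SY5Y, 1500 cells/well, 5 hr pre-incubation 37 °C; cpd 40 hr 37 °C; CellTiter-Glo 20 min RT; luminescence (ATP) read. qHTS concentration-response, Hill fit → AC50. Tamoxifen, doxorubicin as positive controls.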

Test [13] can be described thus: Cell Viability - Renal Proximal Tubule (AID 545). Also: nearly all actives have a fitted effect of over 40% in size. The settings on record: renal proximal tubule cells viability, primary cells of rat origin; series mostly up to 91.7 µM. In a few lines: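 Rat renal proximal tubule primary cells, 1000/well, exposed to compounds for 40 hr at 37 °C in complete medium; cellular ATP read by CellTiter-Glo luminescence. AC50 from concentration-response fitted with standard Hill equation.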

A short description of test [14]: Cell Viability - Mesenchymal (AID 546).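 Also: cells exposed to compound for 40 hours before reading.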 The settings on record: mesenchymal cells viability, qHTS; series mostly up to 91.7 µM. In a few lines: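 CellTiter-Glo luminescence (intracellular ATP, 20 min room temperature) after 40 hr compound exposure at 37 °C of 1000 glomerulus-derived human kidney mesenchymal cells/well; AC50 values obtained by fitting qHTS concentration-response data to the Hill equation.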

Test [15] in a line: Cellular Toxicity (caspase-3) HepG2 (AID 654).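 Also: cells exposed to compound for 16 hours before reading; 0% = DMSO alone and 100% = caspase signal from 100 µM tamoxifen.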 The settings on record: HepG2 caspase-3 activation, luminescence; series mostly up to 92.2 µM. In a few lines:
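Luminescent Caspase-Glo 3/7 readout after 16 hr compound exposure of human hepatocellular carcinoma HepG2 cells at 37 °C; qHTS concentration-response, normalized DMSO = 0%, 100 uM tamoxifen = 100%; AC50 by standard Hill equation.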

The nature of test [16]: Cellular Toxicity (caspase-3) Jurkat (AID 655).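 Also: cells exposed to compound for 16 h at 37 °C before reading.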 The settings on record: Jurkat caspase-3 activation, luminescence; caspase-3 activation: at 92.2 µM (top of the series), DMSO = 0%, tamoxifen = 100%. In a few lines: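 Jurkat cells (5000/well) in complete medium exposed 16 h at 37 C; caspase-3/7 activity read by Caspase-Glo luminescence after 20 min at room temperature. Normalized to DMSO and 100 uM tamoxifen; AC50 from Hill fits.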

Test [17] in a line: Cellular Toxicity (caspase-3) HUV-EC-C (AID 656). The settings on record: HUV-EC-C cells, caspase-3 activation (apoptosis), vehicle = 0, 100 µM tamoxifen = 100%; series mostly up to 92.2 µM. In a few lines:
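HUV-EC-C cells (1000/well) in complete medium, compound-treated 16 h at 37 °C; caspase-3/7 activity read by Caspase-Glo 3/7 luminescence. Normalized to DMSO (basal) and 100 uM tamoxifen (100%); AC50 from Hill-equation concentration-response fits.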

The nature of test [18]: Cellular Toxicity (caspase-3) SHSY5Y (AID 657). The settings on record: SH-SY5Y caspase-3 activation, DMSO zero, 10 µM staurosporine = 100%; series mostly up to 91.7 µM. In a few lines: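 SH-SY5Y human neuroblastoma cells, 1500/well, exposed to compound for 16 hours at 37 °C in complete medium. Caspase-3/7 activity read by Caspase-Glo luminescence after 1 hr at room temperature, normalized to DMSO and 10 uM staurosporine; AC50 from Hill fit.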

Test [19] is described as follows: Cellular Toxicity (caspase-3) BJ (AID 658). As to conditions: BJ fibroblasts, luminescence, normalized: DMSO 0%, staurosporine 100%; series mostly up to 91.7 µM. In a few lines: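 Caspase-Glo 3/7 luminescence, read 1 hr after reagent at room temperature, in normal BJ fibroblasts exposed 16 hours at 37 °C. AC50 values from Hill-equation concentration-response, scaled between DMSO basal and 10 uM staurosporine as 100%.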

Test [20] is described as follows: Cellular Toxicity (caspase-3) MRC-5 (AID 659). As to conditions: MRC-5 cells, luminescence, normalized: DMSO 0%, 10 µM staurosporine 100%; series mostly up to 91.7 µM. In a few lines:
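Luminescent Caspase-Glo 3/7 read-out (1 h, room temperature) after a 16 h, 37 °C compound exposure of MRC-5 lung fibroblasts at 1500 cells/well. Concentration-response AC50 from Hill equation; 0% DMSO, 100% 10 uM staurosporine.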

From PubChem BioAssay (NCATS) come the findings set out here.

A number with no mark means an inactive call. Records with an inconclusive call do not appear. Active and inactive are the calls of the source. Unless noted, calls follow the shape of the dose curve; as a rule, active = well fitted curve in the direction sought with a large enough effect; inconclusive = small, poorly fitted or top-dose-only effect, or another doubt; inactive = no such curve, though single readings can be large; an effect the other way counts as inactive or inconclusive.

Consider `Nc1cc(S(=O)(=O)O)ccc1O`, for which the Potency in test [1], in [2], in test [3], in [4], in test [5] and in [6] was above 92 µM throughout. Also, the outcome in [7], in test [17], in [18], in test [19] and in test [20] was inactive. For the same compound, in [8], the activity change, negative = cytotoxicity is -15.5%. Also, the Potency result in test [9], in test [10], in test [11], in test [12], in [13] and in test [14] was “inactive” throughout. The Potency entry in test [15] is “inactive”. Besides, the caspase-3 activation in [16] is -0.212%.

With `CC(=O)OCc1ccco1`, the Potency in test [1], in test [2], in test [3], in test [4], in test [5] and in [6] was above 92 µM throughout. Further, the Potency in test [12] was 31.6 µM (active). Moreover, the result in [7], in test [17], in [18], in [19] and in test [20] was inactive. Besides, in test [8], the activity change, negative = cytotoxicity was -7.42%. Also, the Potency result in test [9], in test [10], in [11], in test [13], in test [14] and in test [15] was “inactive” throughout. The caspase-3 activation in test [16] is 13.6%.

Consider `Cc1cccc(C(=O)O)c1[N+](=O)[O-]`, for which the Potency in [1], in test [2], in [3], in test [4], in test [5] and in test [6] was above 92 µM each time. Moreover, the outcome in [7], in test [17], in test [18], in test [19] and in test [20] was inactive. For the same compound, the activity change, negative = cytotoxicity in test [8] was 8.99%. Further, the Potency entry in [9], in [10], in test [11], in [12], in [13] and in [14] was “inactive” each time. For the same compound, the Potency result in [15] was “inactive”. In [16], the caspase-3 activation was 0.0965%.

For `CCOC(=O)OCC`, the Potency in [1], in test [2], in [3], in [4], in [5] and in test [6] was above 92 µM each time. Moreover, the compound was classed as inactive in test [7], in [17], in test [18], in test [19] and in test [20]. Further, the activity change, negative = cytotoxicity in [8] is -11.2%. For the same compound, the Potency result in test [9], in test [10], in [11], in test [12], in [13] and in test [14] was “inactive” in each case. Besides, the Potency result in test [15] was “inactive”. The caspase-3 activation in test [16] is 0.854%.

Take `O=C1C=CCCC1`: the Potency in [1], in [2], in test [3], in test [4], in test [5] and in [6] was above 92 µM throughout. Moreover, the result in test [7], in [17], in test [18], in test [19] and in [20] was inactive. The activity change, negative = cytotoxicity in [8] was 3.2%. Also, the Potency result in test [9], in [10], in [11], in test [12], in test [13] and in test [14] was “inactive” in each case. Moreover, in [15], the Potency result is “inactive”. In addition, in [16], the caspase-3 activation is -0.0925%.

Turning to `CNC(=O)N(c1ccccc1)c1ccccc1`, the Potency in test [1], in [2], in test [3], in test [4], in [5] and in test [6] was above 92 µM throughout. The call in test [7], in test [17], in [18], in test [19] and in [20] was inactive. Besides, the activity change, negative = cytotoxicity in [8] is -1.02%. The Potency result in test [9], in test [10], in [11], in test [12], in test [13] and in test [14] was “inactive” throughout. In addition, in test [15], the Potency result was “inactive”. Further, the caspase-3 activation in test [16] is 1.82%.
